# Where a chain is given by its changes, count along the chain named.
# Legend:
# Assay in all cases: PBM; 200 nM protein, PBS
# Conditions in all cases: dsDNA, one strand shown
# SIX6 [1] = target: T1, SIX6 (Homo sapiens, UniProt O95475 114-200, L167I)
# T1 sequence: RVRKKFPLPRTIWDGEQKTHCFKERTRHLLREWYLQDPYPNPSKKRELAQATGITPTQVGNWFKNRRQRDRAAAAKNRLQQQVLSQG
# SIX6 [2] = target: T2, SIX6 (Homo sapiens, UniProt O95475 114-200, L143V)
# T2 sequence: T1 sequence with L30V, I54L
# SIX6 [3] = target: T3, SIX6 (Homo sapiens, UniProt O95475 114-200, H141N)
# T3 sequence: T1 sequence with H28N, I54L
# SIX6 [4] = target: T4, SIX6 (Homo sapiens, UniProt O95475 114-200, T165P)
# T4 sequence: T1 sequence with T52P, I54L
# SIX6 [5] = target: T5, SIX6 (Homo sapiens, UniProt O95475 114-200, L167M)
# T5 sequence: T1 sequence with I54M
# SIX6 [6] = target: T6, SIX6 (Homo sapiens, UniProt O95475 114-200, L143M)
# T6 sequence: T1 sequence with L30M, I54L
# SIX6 [7] = target: T7, SIX6 (Homo sapiens, UniProt O95475 114-200, L143I)
# T7 sequence: T1 sequence with L30I, I54L
# SIX6 [8] = target: T8, SIX6 (Homo sapiens, UniProt O95475 114-200, T165G)
# T8 sequence: T1 sequence with T52G, I54L
# SIX6 [9] = target: T9, SIX6 (Homo sapiens, UniProt O95475 114-200, T139Q)
# T9 sequence: T1 sequence with T26Q, I54L
# SIX6 [10] = target: T10, SIX6 (Homo sapiens, UniProt O95475 114-200, T165A)
# T10 sequence: T1 sequence with T52A, I54L
# SIX6 [11] = target: T11, SIX6 (Homo sapiens, UniProt O95475 114-200, L167V)
# T11 sequence: T1 sequence with I54V
# SIX6 [12] = target: T12, SIX6 (Homo sapiens, UniProt O95475 114-200)
# T12 sequence: T1 sequence with I54L
# SIX6 [13] = target: T13, SIX6 (Homo sapiens, UniProt O95475 114-200, T165I)
# T13 sequence: T1 sequence with T52I, I54L
Sequence,binding signal (SIX6 [1]),binding signal (SIX6 [2]),binding signal (SIX6 [3]),binding signal (SIX6 [4]),binding signal (SIX6 [5]),binding signal (SIX6 [6]),binding signal (SIX6 [7]),binding signal (SIX6 [8]),binding signal (SIX6 [9]),binding signal (SIX6 [10]),binding signal (SIX6 [11]),binding signal (SIX6 [12]),binding signal (SIX6 [13])
GATACCCC,"11.5 upbm affinity estimate (log intensity, higher = more binding, comparable within an allelic series)","10.4 upbm affinity estimate (log intensity, higher = more binding, comparable within an allelic series)","11.5 upbm affinity estimate (log intensity, higher = more binding, comparable within an allelic series)","9.41 upbm affinity estimate (log intensity, higher = more binding, comparable within an allelic series)","11 upbm affinity estimate (log intensity, higher = more binding, comparable within an allelic series)","11.2 upbm affinity estimate (log intensity, higher = more binding, comparable within an allelic series)","10.5 upbm affinity estimate (log intensity, higher = more binding, comparable within an allelic series)","11.6 upbm affinity estimate (log intensity, higher = more binding, comparable within an allelic series)","11.4 upbm affinity estimate (log intensity, higher = more binding, comparable within an allelic series)","11.3 upbm affinity estimate (log intensity, higher = more binding, comparable within an allelic series)","11.2 upbm affinity estimate (log intensity, higher = more binding, comparable within an allelic series)","11.3 upbm affinity estimate (log intensity, higher = more binding, comparable within an allelic series)","11.2 upbm affinity estimate (log intensity, higher = more binding, comparable within an allelic series)"
AGGCCCCG,"8.89 upbm affinity estimate (log intensity, higher = more binding, comparable within an allelic series)","8.82 upbm affinity estimate (log intensity, higher = more binding, comparable within an allelic series)","8.69 upbm affinity estimate (log intensity, higher = more binding, comparable within an allelic series)","8.87 upbm affinity estimate (log intensity, higher = more binding, comparable within an allelic series)","8.92 upbm affinity estimate (log intensity, higher = more binding, comparable within an allelic series)","8.79 upbm affinity estimate (log intensity, higher = more binding, comparable within an allelic series)","8.8 upbm affinity estimate (log intensity, higher = more binding, comparable within an allelic series)","8.83 upbm affinity estimate (log intensity, higher = more binding, comparable within an allelic series)","8.79 upbm affinity estimate (log intensity, higher = more binding, comparable within an allelic series)","8.77 upbm affinity estimate (log intensity, higher = more binding, comparable within an allelic series)","8.67 upbm affinity estimate (log intensity, higher = more binding, comparable within an allelic series)","8.75 upbm affinity estimate (log intensity, higher = more binding, comparable within an allelic series)","8.82 upbm affinity estimate (log intensity, higher = more binding, comparable within an allelic series)"
GGTATCAA,"11.6 upbm affinity estimate (log intensity, higher = more binding, comparable within an allelic series)","10.6 upbm affinity estimate (log intensity, higher = more binding, comparable within an allelic series)","11.7 upbm affinity estimate (log intensity, higher = more binding, comparable within an allelic series)","9.74 upbm affinity estimate (log intensity, higher = more binding, comparable within an allelic series)","11 upbm affinity estimate (log intensity, higher = more binding, comparable within an allelic series)","11.4 upbm affinity estimate (log intensity, higher = more binding, comparable within an allelic series)","10.6 upbm affinity estimate (log intensity, higher = more binding, comparable within an allelic series)","11.6 upbm affinity estimate (log intensity, higher = more binding, comparable within an allelic series)","11.5 upbm affinity estimate (log intensity, higher = more binding, comparable within an allelic series)","11.6 upbm affinity estimate (log intensity, higher = more binding, comparable within an allelic series)","11.4 upbm affinity estimate (log intensity, higher = more binding, comparable within an allelic series)","11.4 upbm affinity estimate (log intensity, higher = more binding, comparable within an allelic series)","11.4 upbm affinity estimate (log intensity, higher = more binding, comparable within an allelic series)"
GTGATATA,"11.3 upbm affinity estimate (log intensity, higher = more binding, comparable within an allelic series)","10.5 upbm affinity estimate (log intensity, higher = more binding, comparable within an allelic series)","11.3 upbm affinity estimate (log intensity, higher = more binding, comparable within an allelic series)","9.96 upbm affinity estimate (log intensity, higher = more binding, comparable within an allelic series)","11 upbm affinity estimate (log intensity, higher = more binding, comparable within an allelic series)","10.9 upbm affinity estimate (log intensity, higher = more binding, comparable within an allelic series)","10.4 upbm affinity estimate (log intensity, higher = more binding, comparable within an allelic series)","11.3 upbm affinity estimate (log intensity, higher = more binding, comparable within an allelic series)","11.1 upbm affinity estimate (log intensity, higher = more binding, comparable within an allelic series)","11.3 upbm affinity estimate (log intensity, higher = more binding, comparable within an allelic series)","11.1 upbm affinity estimate (log intensity, higher = more binding, comparable within an allelic series)","11.1 upbm affinity estimate (log intensity, higher = more binding, comparable within an allelic series)","11.2 upbm affinity estimate (log intensity, higher = more binding, comparable within an allelic series)"
AGTATCAC,"11.3 upbm affinity estimate (log intensity, higher = more binding, comparable within an allelic series)","10.3 upbm affinity estimate (log intensity, higher = more binding, comparable within an allelic series)","11.2 upbm affinity estimate (log intensity, higher = more binding, comparable within an allelic series)","9.74 upbm affinity estimate (log intensity, higher = more binding, comparable within an allelic series)","10.6 upbm affinity estimate (log intensity, higher = more binding, comparable within an allelic series)","11 upbm affinity estimate (log intensity, higher = more binding, comparable within an allelic series)","10.3 upbm affinity estimate (log intensity, higher = more binding, comparable within an allelic series)","11.3 upbm affinity estimate (log intensity, higher = more binding, comparable within an allelic series)","11.3 upbm affinity estimate (log intensity, higher = more binding, comparable within an allelic series)","11.3 upbm affinity estimate (log intensity, higher = more binding, comparable within an allelic series)","11 upbm affinity estimate (log intensity, higher = more binding, comparable within an allelic series)","11 upbm affinity estimate (log intensity, higher = more binding, comparable within an allelic series)","11 upbm affinity estimate (log intensity, higher = more binding, comparable within an allelic series)"
AGTGATAC,"11.6 upbm affinity estimate (log intensity, higher = more binding, comparable within an allelic series)","10.5 upbm affinity estimate (log intensity, higher = more binding, comparable within an allelic series)","11.5 upbm affinity estimate (log intensity, higher = more binding, comparable within an allelic series)","9.81 upbm affinity estimate (log intensity, higher = more binding, comparable within an allelic series)","10.9 upbm affinity estimate (log intensity, higher = more binding, comparable within an allelic series)","11.2 upbm affinity estimate (log intensity, higher = more binding, comparable within an allelic series)","10.5 upbm affinity estimate (log intensity, higher = more binding, comparable within an allelic series)","11.6 upbm affinity estimate (log intensity, higher = more binding, comparable within an allelic series)","11.5 upbm affinity estimate (log intensity, higher = more binding, comparable within an allelic series)","11.5 upbm affinity estimate (log intensity, higher = more binding, comparable within an allelic series)","11.4 upbm affinity estimate (log intensity, higher = more binding, comparable within an allelic series)","11.2 upbm affinity estimate (log intensity, higher = more binding, comparable within an allelic series)","11.4 upbm affinity estimate (log intensity, higher = more binding, comparable within an allelic series)"

# Source: article PMC11006913
